{"source": "the supplement of paper PMC11732987", "about": "“Enantioselective OTUD7B fragment discovery through chemoproteomics screening and high-throughput optimisation” (Communications Chemistry, 2025)", "assay_in_all_cases": "log2 ratio of Biotin-Ahx-Ub-VS probe labelling (fragment/DMSO); higher = less target engagement (more negative = stronger competition), active = hit call of the paper (q ≤ 0.05, log2 ratio ≤ -1)", "details_in_all_cases": "compound concentration: 200 uM; treatment time: 3 h", "key": {"OTUD6B": {"molecular_target": "T1, OTUD6B (UniProt Q8N6M0)", "T1 sequence (whole entry)": "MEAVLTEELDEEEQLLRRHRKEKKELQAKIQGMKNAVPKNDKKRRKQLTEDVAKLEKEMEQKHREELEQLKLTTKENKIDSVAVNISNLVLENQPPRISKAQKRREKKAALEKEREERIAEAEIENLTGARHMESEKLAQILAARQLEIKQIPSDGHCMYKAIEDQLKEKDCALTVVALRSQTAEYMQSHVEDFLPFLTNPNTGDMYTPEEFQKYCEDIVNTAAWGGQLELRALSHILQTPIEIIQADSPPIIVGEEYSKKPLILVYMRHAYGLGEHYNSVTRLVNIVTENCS", "method_in_brief": "(§1)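 HEK293T lysate in Tris/CHAPS/IGEPAL buffer with protease inhibitors (495 µg per sample) was given fragment at 200 µM or vehicle for 3 h, in triplicate. It then received Biotin-Ahx-Ub-VS at 0.5 µM final for 1 h. Labelled DUBs were NeutrAvidin-enriched, digested with LysC and trypsin, and run by diaPASEF LC-MS/MS. Values are average log2 fragment/vehicle ratios by unpaired t-test on global-median-normalised Spectronaut quantities of proteins with ≥2 unique peptides.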"}, "OTUD7B": {"molecular_target": "T2, OTUD7B (UniProt Q6GQQ9)", "T2 sequence (whole entry)": "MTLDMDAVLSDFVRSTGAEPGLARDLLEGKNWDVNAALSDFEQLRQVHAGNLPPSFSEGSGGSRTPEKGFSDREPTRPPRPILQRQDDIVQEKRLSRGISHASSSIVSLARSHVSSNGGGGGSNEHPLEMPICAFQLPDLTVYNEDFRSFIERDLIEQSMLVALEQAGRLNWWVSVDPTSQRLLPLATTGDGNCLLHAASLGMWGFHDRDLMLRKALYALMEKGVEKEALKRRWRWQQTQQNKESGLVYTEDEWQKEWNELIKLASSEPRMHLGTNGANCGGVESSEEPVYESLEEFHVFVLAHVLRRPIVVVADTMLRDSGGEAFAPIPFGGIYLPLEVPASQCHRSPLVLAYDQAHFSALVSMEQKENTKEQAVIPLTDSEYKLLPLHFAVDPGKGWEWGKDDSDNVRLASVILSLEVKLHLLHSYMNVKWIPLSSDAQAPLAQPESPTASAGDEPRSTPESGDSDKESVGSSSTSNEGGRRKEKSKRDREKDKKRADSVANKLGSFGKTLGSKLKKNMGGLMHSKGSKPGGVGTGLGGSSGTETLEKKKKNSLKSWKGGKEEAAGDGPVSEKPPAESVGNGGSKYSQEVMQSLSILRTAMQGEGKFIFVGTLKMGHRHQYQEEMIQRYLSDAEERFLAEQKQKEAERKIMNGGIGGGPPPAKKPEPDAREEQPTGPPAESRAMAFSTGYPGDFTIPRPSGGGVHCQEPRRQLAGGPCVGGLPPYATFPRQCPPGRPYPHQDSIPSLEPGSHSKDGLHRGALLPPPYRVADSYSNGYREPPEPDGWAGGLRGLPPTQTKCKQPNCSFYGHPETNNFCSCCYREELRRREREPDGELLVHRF", "method_in_brief": "as §1"}, "PRPF8": {"molecular_target": "PRPF8 (UniProt Q6P2Q9)", "method_in_brief": "as §1"}, "PSMD7": {"molecular_target": "T3, PSMD7 (UniProt P51665)", "T3 sequence (whole entry)": "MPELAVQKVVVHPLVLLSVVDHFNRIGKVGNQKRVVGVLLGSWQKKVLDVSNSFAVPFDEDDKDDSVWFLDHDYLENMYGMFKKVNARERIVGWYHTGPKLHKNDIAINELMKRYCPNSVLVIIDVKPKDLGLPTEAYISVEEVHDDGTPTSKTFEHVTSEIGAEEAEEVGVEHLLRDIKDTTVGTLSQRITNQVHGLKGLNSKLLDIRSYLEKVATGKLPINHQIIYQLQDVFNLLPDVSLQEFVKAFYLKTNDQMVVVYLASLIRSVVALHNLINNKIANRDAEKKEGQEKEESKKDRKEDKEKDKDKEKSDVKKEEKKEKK", "method_in_brief": "as §1"}, "UCHL1": {"molecular_target": "UCHL1 (UniProt P09936)", "sequence (P09936 whole entry, looked up)": "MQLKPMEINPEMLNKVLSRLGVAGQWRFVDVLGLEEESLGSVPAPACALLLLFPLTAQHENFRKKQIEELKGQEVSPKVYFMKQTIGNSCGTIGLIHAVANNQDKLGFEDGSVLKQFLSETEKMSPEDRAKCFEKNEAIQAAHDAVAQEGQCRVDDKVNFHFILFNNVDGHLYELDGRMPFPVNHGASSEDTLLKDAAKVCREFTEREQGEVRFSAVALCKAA", "method_in_brief": "as §1"}, "UCHL3": {"molecular_target": "T4, UCHL3 (UniProt P15374)", "T4 sequence (whole entry)": "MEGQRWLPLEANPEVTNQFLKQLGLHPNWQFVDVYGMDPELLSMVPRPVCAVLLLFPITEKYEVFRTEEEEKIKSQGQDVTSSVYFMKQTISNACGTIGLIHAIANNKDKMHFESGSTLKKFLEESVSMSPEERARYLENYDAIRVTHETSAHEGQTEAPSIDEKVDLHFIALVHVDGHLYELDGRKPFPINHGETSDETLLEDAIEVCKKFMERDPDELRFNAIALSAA", "method_in_brief": "as §1"}, "UCHL5": {"molecular_target": "T5, UCHL5 (UniProt Q9Y5K5)", "T5 sequence (whole entry)": "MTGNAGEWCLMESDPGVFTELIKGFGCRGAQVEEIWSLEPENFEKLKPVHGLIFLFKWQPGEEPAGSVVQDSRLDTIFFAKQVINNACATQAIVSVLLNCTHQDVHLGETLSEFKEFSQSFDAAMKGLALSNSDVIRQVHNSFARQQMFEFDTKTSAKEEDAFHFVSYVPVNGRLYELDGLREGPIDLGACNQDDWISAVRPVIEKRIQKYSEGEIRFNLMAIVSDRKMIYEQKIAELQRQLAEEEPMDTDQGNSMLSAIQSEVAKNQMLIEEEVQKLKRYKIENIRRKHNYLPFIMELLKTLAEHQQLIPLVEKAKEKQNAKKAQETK", "method_in_brief": "as §1"}, "USP10": {"molecular_target": "USP10 (UniProt Q14694)", "sequence (Q14694 whole entry)": "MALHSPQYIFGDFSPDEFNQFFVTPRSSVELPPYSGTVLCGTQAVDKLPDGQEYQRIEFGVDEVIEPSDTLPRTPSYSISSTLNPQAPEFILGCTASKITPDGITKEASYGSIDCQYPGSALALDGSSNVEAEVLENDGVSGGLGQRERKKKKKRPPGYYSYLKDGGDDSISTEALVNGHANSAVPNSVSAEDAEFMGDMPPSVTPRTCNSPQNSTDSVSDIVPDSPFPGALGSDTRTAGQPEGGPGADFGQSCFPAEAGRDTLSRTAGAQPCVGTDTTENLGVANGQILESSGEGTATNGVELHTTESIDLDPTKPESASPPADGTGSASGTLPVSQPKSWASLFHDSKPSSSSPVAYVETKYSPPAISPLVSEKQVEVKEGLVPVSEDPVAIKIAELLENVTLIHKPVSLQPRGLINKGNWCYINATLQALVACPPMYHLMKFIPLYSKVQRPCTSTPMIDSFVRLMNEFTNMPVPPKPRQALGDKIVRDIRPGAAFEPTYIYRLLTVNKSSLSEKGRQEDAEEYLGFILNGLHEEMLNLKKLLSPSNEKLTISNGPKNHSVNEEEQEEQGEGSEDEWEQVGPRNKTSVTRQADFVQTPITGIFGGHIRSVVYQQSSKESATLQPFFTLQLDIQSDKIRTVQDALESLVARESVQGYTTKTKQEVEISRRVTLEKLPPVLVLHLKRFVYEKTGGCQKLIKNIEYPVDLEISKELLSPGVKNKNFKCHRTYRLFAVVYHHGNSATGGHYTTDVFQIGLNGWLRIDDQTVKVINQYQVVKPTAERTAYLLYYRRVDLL", "method_in_brief": "as §1"}, "USP15": {"molecular_target": "T6, USP15 (UniProt Q9Y4E8)", "T6 sequence (whole entry)": "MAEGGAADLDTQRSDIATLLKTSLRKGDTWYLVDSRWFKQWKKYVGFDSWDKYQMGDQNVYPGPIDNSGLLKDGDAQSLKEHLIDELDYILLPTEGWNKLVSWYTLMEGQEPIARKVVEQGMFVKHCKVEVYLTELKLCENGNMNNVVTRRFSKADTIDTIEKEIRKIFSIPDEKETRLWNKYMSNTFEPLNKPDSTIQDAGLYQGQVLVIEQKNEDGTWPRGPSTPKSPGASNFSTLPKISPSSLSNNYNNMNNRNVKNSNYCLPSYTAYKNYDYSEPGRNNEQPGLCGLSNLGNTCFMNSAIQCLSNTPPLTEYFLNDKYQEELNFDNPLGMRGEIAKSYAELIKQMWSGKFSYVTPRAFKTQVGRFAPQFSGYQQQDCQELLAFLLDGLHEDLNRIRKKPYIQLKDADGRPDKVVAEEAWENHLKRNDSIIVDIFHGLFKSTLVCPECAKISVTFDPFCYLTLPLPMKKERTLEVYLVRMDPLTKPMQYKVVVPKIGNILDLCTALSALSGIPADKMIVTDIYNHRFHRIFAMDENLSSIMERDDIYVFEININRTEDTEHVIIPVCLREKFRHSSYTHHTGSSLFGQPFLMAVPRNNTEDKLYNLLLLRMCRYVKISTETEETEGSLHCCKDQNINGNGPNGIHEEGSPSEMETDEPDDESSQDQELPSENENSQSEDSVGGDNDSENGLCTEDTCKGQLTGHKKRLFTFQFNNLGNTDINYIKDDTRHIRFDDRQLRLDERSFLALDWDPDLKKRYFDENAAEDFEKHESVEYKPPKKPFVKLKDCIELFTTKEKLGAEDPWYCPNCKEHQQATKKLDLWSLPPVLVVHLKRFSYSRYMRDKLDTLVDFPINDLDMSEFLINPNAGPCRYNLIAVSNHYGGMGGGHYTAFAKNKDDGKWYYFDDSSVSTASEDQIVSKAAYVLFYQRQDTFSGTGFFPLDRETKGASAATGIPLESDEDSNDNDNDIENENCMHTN", "method_in_brief": "as §1"}, "USP16": {"molecular_target": "USP16 (UniProt Q9Y5T5)", "sequence (Q9Y5T5 whole entry, looked up)": "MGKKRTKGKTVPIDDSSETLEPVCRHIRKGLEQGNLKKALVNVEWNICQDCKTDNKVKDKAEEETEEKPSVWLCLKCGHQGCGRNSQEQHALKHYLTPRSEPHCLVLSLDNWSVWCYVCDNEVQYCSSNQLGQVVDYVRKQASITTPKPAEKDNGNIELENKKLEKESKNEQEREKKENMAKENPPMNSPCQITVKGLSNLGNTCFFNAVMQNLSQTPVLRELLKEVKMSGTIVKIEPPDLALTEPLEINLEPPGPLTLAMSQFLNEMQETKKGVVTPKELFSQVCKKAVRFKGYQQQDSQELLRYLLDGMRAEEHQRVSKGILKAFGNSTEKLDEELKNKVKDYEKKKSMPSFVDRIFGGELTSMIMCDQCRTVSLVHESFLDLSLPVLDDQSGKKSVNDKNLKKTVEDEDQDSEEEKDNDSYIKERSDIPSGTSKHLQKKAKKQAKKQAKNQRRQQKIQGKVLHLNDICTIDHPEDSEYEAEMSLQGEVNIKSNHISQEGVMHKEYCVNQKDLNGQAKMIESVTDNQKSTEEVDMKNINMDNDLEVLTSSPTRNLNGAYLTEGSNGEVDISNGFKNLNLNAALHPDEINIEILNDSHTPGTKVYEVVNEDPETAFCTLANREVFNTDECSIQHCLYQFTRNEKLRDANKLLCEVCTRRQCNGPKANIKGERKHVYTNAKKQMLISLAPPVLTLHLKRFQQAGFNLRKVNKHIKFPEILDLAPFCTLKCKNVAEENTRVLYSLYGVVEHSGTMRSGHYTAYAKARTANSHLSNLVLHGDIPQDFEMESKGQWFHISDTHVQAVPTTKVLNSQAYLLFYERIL", "method_in_brief": "as §1"}}, "note": "Values without a mark were called inactive."}
{"compound": "O=C(CCl)N1CCC(OCc2ccccc2F)CC1", "values": [{"measurement": "log2 ratio of Biotin-Ahx-Ub-VS probe labelling", "setting": "OTUD6B", "value": 0.102}, {"measurement": "log2 ratio of Biotin-Ahx-Ub-VS probe labelling", "setting": "OTUD7B", "value": -0.198}, {"measurement": "log2 ratio of Biotin-Ahx-Ub-VS probe labelling", "setting": "PRPF8", "value": 0.14}, {"measurement": "log2 ratio of Biotin-Ahx-Ub-VS probe labelling", "setting": "PSMD7", "value": 0.0473}, {"measurement": "log2 ratio of Biotin-Ahx-Ub-VS probe labelling", "setting": "UCHL1", "value": "-1.13 (active)"}, {"measurement": "log2 ratio of Biotin-Ahx-Ub-VS probe labelling", "setting": "UCHL3", "value": 0.341}, {"measurement": "log2 ratio of Biotin-Ahx-Ub-VS probe labelling", "setting": "UCHL5", "value": -0.00457}, {"measurement": "log2 ratio of Biotin-Ahx-Ub-VS probe labelling", "setting": "USP10", "value": -0.192}, {"measurement": "log2 ratio of Biotin-Ahx-Ub-VS probe labelling", "setting": "USP15", "value": -0.104}, {"measurement": "log2 ratio of Biotin-Ahx-Ub-VS probe labelling", "setting": "USP16", "value": -0.184}]}
